The source of these data is PubChem BioAssay (NCI).

This is part of a sample that, as a whole, favours compounds with a hit. Of some 83,000 tested, about 20% had one in any assay.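 Interpretation: 100, growth as untreated; towards 0, rising growth inhibition; 0, no net growth; 0 to -100, cell death. Compounds scoring below 10 were considered active.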 Unmarked numbers belong to inactive results. Active and inactive are the calls of the source.

Common to all, as to assay: NCI-60 one-dose screen, 48 h (100 = growth as untreated, 0 = no growth, -100 = all killed)
Holding throughout (settings): 10 µM unless noted

The test system of test [1] is HCT-15 colon.
In test [2] the test system is HT29 colon.
Test [3] concerns SNB-75 CNS.
For test [4], the system named is SNB-19 CNS.
Test [5] deals with U251 CNS.
For test [6], the system named is PC-3 prostate.
The test system of test [7] is SK-MEL-5 melanoma.
Test [8] has as its system UACC-62 melanoma.
In test [9] the test system is LOX IMVI melanoma.
The subject of test [10] is SK-MEL-28 melanoma.

Consider `Cn1cc(-c2nn3c(=O)cc(-c4ccccc4)nc3s2)c2cc(F)ccc21`, for which the growth in test [1] was 29.6%; in test [2], 33.3%; in test [3] it was 30.9%; in test [4], 65.6%; in test [5], 48.5%; in test [6], 34.8%. The growth in test [7] was 43.8%; in [8], 33.9%; in [9], 59.3%; in test [10], 45.2%.
Take `C/C=C/C=C1\C[C@H]2CO[C@H](O2)C1=O`: the growth in [1] was 80.8%; in [2] it was 108%; in test [3], 106%; in test [4], 95.6%; in test [5], 97.4%; in test [6], 96.5%. The growth was 98.5% in [7], 89.5% in [8], 49.3% in test [9] and 104% in test [10].
For `CCN1C(=O)N(CC)C2SC(N/N=C/c3ccccc3F)=NC21` (stereo not given), the growth in test [1] was 16.2%; in test [2], 0.675% (active); in test [3] it was 21.5%; in test [4], 24.6%; in test [5] it was 16.4%; in test [6], 29.8%. Besides, the growth is 11.1% in test [7], 37.6% in test [8], 15.6% in test [9] and 54.8% in test [10].
With `CCN1CCN(Cc2ccc(C(=O)Nc3nc4ccc(Oc5ccnc(C(=O)NC)c5)cc4s3)cc2C(F)(F)F)CC1`, the growth in test [1] was 6.98% (active); in [2] it was 3.42% (active); in test [3], 75.9%; in [4], 66.6%; in [5] it was 41.9%; in [6] it was 46.1%. Moreover, the growth was 17.7% in [7], 24.6% in test [8], -11.8% (active) in test [9] and -66.5% (active) in [10].
In the case of `Cc1ccc(-c2cc(-c3ccc(N(C)C)cc3)n3c(n2)nc2ccccc23)cc1`, the growth in [1] is 56.6%; in [2], 65.8%; in test [3], 94%; in test [4], 50.2%; in test [5] it was 56.7%; in test [6], 47.8%. Besides, the growth is -37.6% (active) in test [7], 35% in [8], 83.5% in test [9] and 52.9% in test [10].
As to `CCN(CC)c1ccc2cc(C(=O)NCCOCCOCCOCCn3cc(CCC(=O)Nc4ccc(C(=O)c5ccc(NC(=O)OC(C)(C)C)cc5)cc4)nn3)c(=O)oc2c1`, the growth in test [1] is 72.7%; in test [2] it was 77.9%; in test [3], 94.6%; in test [4], 75.7%; in test [5], 69.8%; in [6], 39.4%. Moreover, the growth in test [7] was -17.2% (active); in test [8] it was 32.1%; in test [9], 26.7%; in [10], 82.6%.
In the case of `CCOC(=O)CC(=O)CSC1=NC2C(NN1)N(C)C(=O)N2C` (stereo not given), the growth was 63% in [1]; 62.9% in [2]; 99% in test [3]; 97.4% in test [4]; 98.6% in [5]; 89.4% in test [6]. The growth is 99.6% in test [7], 89.4% in test [8], 92.9% in test [9] and 89.3% in test [10].
Regarding `CC(C)=CCc1c2c(c(O)c3c1O[C@]14C(=C[C@@H]5C[C@H]1C(C)(C)O[C@@]4(C/C=C(/C)C(=O)O)C5=O)C3=O)CC(O)C(C)(C)O2` (stereo not given in full), the growth is -41.6% (active) in [1]; -8.66% (active) in test [2]; -25.7% (active) in test [3]; 22.6% in test [4]; -72.4% (active) in [5]; 7.46% (active) in [6]. Moreover, the growth in test [7] is -96.6% (active); in [8], -26.1% (active); in test [9] it was -95.4% (active); in test [10], -13.7% (active).
For the compound `C/C(=C(/c1ccc(O)cc1)c1ccc(OCCN2CCCCCC2)cc1)c1ccccc1`, the growth in [1] is -20.7% (active); in test [2], -8.88% (active); in [3], 71.2%; in test [4], 64.3%; in [5], 41.2%; in test [6], 44.1%. Besides, the growth in test [7] is 58.4%; in [8] it was 56.9%; in [9] it was 5.39% (active); in test [10], 21%.
For the compound `C=CCn1c(SCC(=O)Nc2cccc(C(=O)/C=C/c3ccc(C)cc3)c2)nc2ccccc2c1=O`, the growth in test [1] was 62%; in test [2], 72.7%; in test [3], 78.4%; in test [4], 81.7%; in [5], 72%; in [6], 72.5%. Further, the growth is 97.2% in test [7], 76.7% in test [8], 73.8% in [9] and 95.3% in test [10].
As to `COc1cc([C@H]2OC[C@H]3[C@@H]2CO[C@@H]3c2ccc(O)c(OC)c2)ccc1O`, the growth in test [1] was 88.4%; in [2], 92.8%; in test [3] it was 87.9%; in [4], 104%; in test [5], 97%; in test [6] it was 82.6%. For the same compound, the growth in test [7] is 57.3%; in test [8], 91%; in test [9] it was 9.99% (active); in test [10], 93.5%.
Turning to `CS(=O)(=O)c1nccc(-c2c(-c3ccc(F)c(OCc4ccccc4)c3)nc3sccn23)n1`, the growth in test [1] is 79.1%; in test [2], 103%; in test [3] it was 103%; in [4], 96.7%; in test [5], 107%; in test [6] it was -11.3% (active). In addition, the growth in [7] was 96.2%; in [8], 87%; in test [9], 44.6%; in [10], 85.9%.
Take `CCOC(=O)/C(F)=C/C1CC1C1CCCCC1` (stereo not given): the growth is 102% in [1]; 111% in test [2]; 95.2% in [3]; 98.5% in [4]; 105% in [5]; 102% in test [6]. Further, the growth in test [7] is 99.8%; in [8] it was 95.5%; in [9], 98%; in test [10] it was 100%.
As to `O=S(=O)(Nc1ccc(-n2cnc3cc(-c4ccc(O)cc4)ccc32)cc1)C1CC1`, the growth in test [1] is 85.1%; in test [2] it was 98.9%; in test [3], 51.3%; in test [4] it was 83.6%; in test [5], 74.6%; in test [6], 83.4%. Further, the growth was 88% in test [7], 73.8% in [8], 116% in test [9] and 94.2% in [10].
Turning to `COc1ccc(-c2nn(-c3ccccc3)cc2/C=C/C(=O)c2ccc(NC(=O)CCCCCCC(=O)NO)cc2)cc1`, the growth in test [1] is 80.5%; in test [2], 94.4%; in [3] it was 96.6%; in test [4], 106%; in [5], 106%; in test [6], 95.8%. Further, the growth is 101% in test [7], 94.9% in test [8], 90.4% in test [9] and 113% in test [10].
As for `COc1ccc2c(c1)c(-c1nnc(N)nc1-c1cn(C)c3ccccc13)cn2C`, the growth in test [1] is 87%; in test [2] it was 96%; in test [3], 42.9%; in test [4], 93.2%; in [5] it was 102%; in test [6], 88.8%. Besides, the growth was 97.8% in [7], 79% in [8], 90.8% in test [9] and 97.3% in test [10].
As to `C#CCOc1ccccc1C(Nc1ccccc1)c1nnnn1C1CCCCC1` (stereo not given), the growth in test [1] is 95.5%; in test [2], 105%; in test [3], 102%; in [4] it was 94.7%; in test [5] it was 99.9%; in test [6], 92.6%. Besides, the growth is 99.6% in [7], 63.3% in test [8], 95.4% in [9] and 101% in [10].
Take `Cn1cc(-c2nnc(N)nc2-c2cn(C)c3ccc(F)cc23)c2cc(F)ccc21`: the growth in test [1] is 91.8%; in test [2], 63.3%; in test [3], 64.4%; in test [4], 91%; in test [5], 83.2%; in test [6], 95.2%. The growth in test [7] was 91%; in test [8], 94.6%; in test [9] it was 98.4%; in test [10], 103%.
Take `CCC(=O)Nc1cc(Nc2cc(NC3CC3)n3ncc(C#N)c3n2)ccc1C`: the growth in test [1] was 13%; in test [2] it was 25.8%; in test [3], -9.89% (active); in test [4], 25.9%; in test [5], 19.5%; in [6] it was 19.7%. The growth in test [7] is 15.2%; in [8], 18.9%; in [9] it was 21.1%; in [10], 46.3%.
For `C=C(C)[C@@H]1CC[C@]2(COS(C)(=O)=O)CC[C@]3(C)[C@H](CC[C@@H]4[C@@]5(C)CCCNC(C)(C)[C@@H]5CC[C@]43C)[C@@H]12`, the growth in [1] was 3.99% (active); in test [2] it was 19.7%; in [3], 112%; in [4], 81.5%; in test [5] it was 13.6%; in test [6], 67.7%. In addition, the growth in test [7] is 97.4%; in [8], 74.8%; in [9], -79% (active); in [10] it was 103%.
`COc1ccc(-c2nc3cc(Cl)c(Cl)cc3n2CC(=O)N=Nc2c(O)[nH]c3ccccc23)cc1`: the growth is 30.6% in test [1]; 78.9% in [2]; 60% in [3]; 91.3% in test [4]; 71% in test [5]; 76.1% in [6]. For the same compound, the growth in test [7] was 53.6%; in test [8], 68.1%; in [9], 9.62% (active); in test [10] it was 74.7%.
`CCOP(=O)(OCC)OC[C@]12CCC(C)(C)C[C@H]1C1=CC[C@@H]3[C@@]4(C)C/C(=C\c5cccnc5)[C@H](OP(=O)(OCC)OCC)C(C)(C)[C@@H]4CC[C@@]3(C)[C@]1(C)CC2`: the growth in test [1] was 14.4%; in test [2], 12%; in test [3], 80.2%; in test [4] it was 40%; in test [5] it was 14.7%; in test [6] it was 15.6%. The growth was -61.3% (active) in [7], 25.5% in test [8], 22% in test [9] and 34.5% in [10].
As to `Cn1c2ccc(Br)cc2c2c3c(c4c5cc(F)ccc5oc4c21)C(=O)N(O)C3=O`, the growth in test [1] is 89.2%; in test [2], 101%; in test [3], 70%; in test [4], 74.3%; in test [5] it was 79.8%; in test [6] it was 68%. The growth is 90.3% in test [7], 80.2% in test [8], 61.9% in test [9] and 112% in [10].
For the compound `CS(=O)(=O)c1nccc(-c2c(-c3ccc(F)c(OCc4ccc(F)cc4)c3)nc3sccn23)n1`, the growth in test [1] was 70%; in [2], 85.5%; in test [3], 106%; in test [4] it was 75.4%; in test [5] it was 100%; in test [6] it was -17.3% (active). The growth in test [7] is 96.7%; in [8], 81.1%; in test [9], 19.9%; in test [10], 61.6%.
